Bioassay records deposited in PubChem BioAssay by SRMLSC.
NADH enzymes – blocks coupling enzymes of NAD/NADH assays; coupled PK/LDH NADH assays, four targets; IC50, µM (highest dose often 10 µM); actives 0.02% (n = 65,000); AID 774;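 active = single-dose screening hits from any of four coupled enzyme assays that gave an IC50 when retested across doses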;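 note: the DPM-DC format reads NADH fluorescence rather than 340 nm absorbance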
Fluor 339 460 – intrinsic fluorescence of library compounds, ex339/em460 – biochemical, MLSMR library, data from DPM-DC assay, artefact control, profiling panel; compound autofluorescence, ex339/em460 nm, NADH buffer; stronger effect = higher value; 1 = no-compound wells, NADH background; fluorescence fold increase at 10 µM; actives 5.5% (n = 65,000);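 active = at 10 µM, mean starting fluorescence two-fold or more over control wells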;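 note: signal is the first read of a kinetic run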
PMK inhibit – blocks S. pneumoniae phosphomevalonate kinase | actives 0.49% (n = 65,000) | inhibition, % at 10 µM | purified PMK, PK/LDH-coupled NADH absorbance 340 nm | AID 539;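 active = top-ranked compounds by inhibition in the single 10 µM screen, taking a fixed number of the strongest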
DPM-DC inhibit – S. pneumoniae DPM-DC inhibition; actives 0.49% (n = 65,000); calls only at 10 µM; purified DPM-DC, PK/LDH coupled NADH fluorescence;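 active = the 320 compounds with the highest percent inhibition in the single-dose primary screen, excluding strongly autofluorescent ones, cut at about 32% in these data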;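 note: kinetic rate of NADH fluorescence loss reporting ADP formed by the decarboxylase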
Spn MK inh – inhibitors of Streptococcus pneumoniae mevalonate kinase; purified MK, PK/LDH-coupled NADH absorbance 340 nm; inhibition, % at 10 µM; actives 0.48% (n = 65,000); AID 555;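 active = ranked among the strongest by inhibition in the single 10 µM screen, a fixed top-ranked set picked for dose follow-up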
Abs 340nm – absorbance at 340 nm; 65,000 tested, under 10 active; compound absorbance at 340 nm, fold over control; AID 708; fold change at 10 µM;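 active = at 10 µM dose, initial 340 nm absorbance at least 2 fold that of control wells; inactive = change under 2 fold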;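 note: initial absorbance extrapolated from kinetic A340 decline of NADH oxidation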
Numbers stand for hits; n = inactive; x = no result shown; + = active, no number; [ ] = another dose, or the depositor's remark. Rows were chosen to be rich in hits. Some 6.8% of all compounds tested hit in one or more screens of this group.

SMILES	NADH enzymes	Fluor 339 460	PMK inhibit	DPM-DC inhibit	Spn MK inh	Abs 340nm
N#CC(c1nc2ccccc2nc1N1CCCC1)S(=O)(=O)c1cccs1 (centres undefined)	n	2.7	n	n	n	n
C=CCn1c(SCC(=O)c2ccc(NS(=O)(=O)c3ccccc3)cc2)nnc1-c1cccs1	n	n	n	n	n	n
O=C(Nc1ccc(N2CCOCC2)cc1)Nc1ccc2nc(-c3ccco3)c(-c3ccco3)nc2c1	n	n	n	n	n	n
CCCSc1nnc(NC(=O)c2sc3nc(-c4cccs4)ccc3c2N)s1	n	4.5	n	x	n	n
O=S(=O)(NCc1cn2ccccc2n1)c1cc(F)ccc1F	n	n	n	n	n	n
CCN(CC)CCCNc1cc2n(c(=O)n1)CCc1cc(OC)c(OC)cc1-2	n	4	n	x	n	n
Cc1ccsc1C1C(C(=O)O)c2ccccc2C(=O)N1C (centres undefined)	n	n	85	+	53	n
CN(C(=O)c1ccccn1)c1nnc(-c2ccncc2)s1	n	2.3	n	x	n	n
COCCCn1c(CCC(=O)O)ccc1-c1cccs1	n	4	n	x	n	n
COC(=O)C1=C(N)OC2=C(C(=O)CC(C)(C)C2)C1c1cccs1 (centres undefined)	n	n	n	n	n	n
O=CN(Cc1ccco1)C1(C(=O)NC2CCCCC2)CCCCC1	n	n	n	n	n	n
Cc1c(OCC(=O)OC(C)C)ccc2c3c(c(=O)oc12)CCC3	n	n	n	n	n	n
O=C(Nn1cnc2ccccc2c1=O)C1CCCCC1	n	n	n	n	n	n
CN(C(=O)c1cccc(C#N)c1)c1nnc(C2CCOC2)s1 (centres undefined)	n	n	n	n	n	n
O=C(NCCc1ccccc1)c1ccccc1NS(=O)(=O)N1CCCC1	n	3.4	n	x	n	n
COC(=O)c1cc2c(=O)n3ccccc3nc2n(Cc2cccnc2)c1=N	n	3.7	n	x	n	n
O=C(O)CCC(=O)Nc1ccc(-c2nnc(-c3ccco3)o2)cc1	n	2.1	n	x	n	n
COc1ccc(CCNc2oc(COc3ccccc3)nc2C#N)cc1	n	n	n	n	n	n
O=C1NC(=S)SC1=C1CCCCCC1	n	n	n	n	n	n
CCOC(=O)c1ccccc1NS(=O)(=O)c1ccccc1F	n	n	n	n	n	n
c1ccc(C(c2nnnn2C2CCCC2)N2CCCCCC2)nc1 (centres undefined)	n	n	n	n	n	n
CCC(COC(=O)Nc1cccc(C)c1)NC(=O)OCC(C)C (centres undefined)	n	n	n	n	n	n
CCSc1nnc(NC(=O)C(CC)Oc2ccccc2)s1 (centres undefined)	n	n	n	n	n	n
Cn1c(=N)c(S(=O)(=O)c2ccccc2)cc2c(=O)n3ccccc3nc21	n	2.8	n	x	n	n
COc1ccc(S(=O)(=O)NC2CCCCC2)c(C)c1C	n	n	n	n	n	n
SMILES	NADH enzymes	Fluor 339 460	PMK inhibit	DPM-DC inhibit	Spn MK inh	Abs 340nm
CC1(C)Cc2nc(NCCCO)c(C#N)cc2CO1	n	2.4	n	x	n	n
CCc1ccccc1NC(=O)Cn1nnc(-c2cccnc2)n1	n	n	n	n	n	n
CCOc1ccc(CCNC(=O)Cc2nn[nH]n2)cc1OCC	n	n	n	n	n	n
CCOc1ccc(-c2n[nH]c(C)c2Oc2ccc(OC)cc2)c(O)c1	n	n	n	n	n	n
COc1ccc2oc(=O)c(-c3nc(C)cs3)cc2c1	n	2.2	n	x	n	n
O=C(CNC(=O)c1cccs1)NCCN1CCN(c2ccccc2F)CC1	n	n	25	n	n	n
CCOC(=O)C1CCCN(C(=O)c2cc3c(=O)n(C)c4ccccc4c3n2C)C1 (centres undefined)	n	n	n	n	n	n
Cc1ccc2nc(-c3ccccc3)cn2c1	n	2.9	n	n	n	n
CC(Oc1ccc2oc(-c3ccccc3)c(C(=O)O)c2c1)C(=O)O (centres undefined)	n	2.4	n	x	n	n
CCCCN1c2cc(C)c(O)cc2C(C(=O)OCC)C1C (centres undefined)	n	n	n	n	n	n
Cc1ccc2nc3c(cc(C(=O)NCc4cccnc4)c(=N)n3C(C)C)c(=O)n2c1	n	5	n	x	n	n
COC(=O)C1=CN(C)C=C(C(=O)OC)C1c1ccsc1	n	2.2	n	x	n	n
CCOC(=O)Cc1c(C)nc2c(-c3cccc(Br)c3)c[nH]n2c1=O	n	2.2	n	x	n	n
O=C(Cc1ccc(Cl)cc1)Nc1ccc(-c2nnc(-c3ccco3)o2)cc1	n	n	n	n	n	n
CCCc1cc(=O)n2c(nc3ccccc32)[nH]1	n	3.89	n	x	n	n
O=C1CSc2ccc(C(=O)N3CCN(c4ccccn4)CC3)cc2N1	n	n	n	n	n	n
CCCn1nc(-c2nnc(-c3ccc(C)c(C)c3)o2)c2ccccc2c1=O	n	n	n	n	n	n
CN(C(=O)c1ccno1)c1nnc(-c2ccccn2)s1	n	5.1	n	x	n	n
CCOC(=O)Cc1csc(NC(=O)CSc2ncnc3c2cnn3-c2ccccc2Cl)n1	n	n	n	n	n	n
CCOC(=O)N1CCN(c2ncnc3c2[nH]c2ccc(OC)cc23)CC1	n	2.5	n	x	n	n
CCN(CC)Cc1c[nH]c2c(C(=O)OC)cccc12	n	2.1	n	x	n	n
Cc1ccc2cc(CCNC(=O)CC(C)C)c(=O)[nH]c2c1	n	n	n	n	n	n
CCOC(=O)c1cc(C)n(S(=O)(=O)c2ccc(C)cc2)c1C	n	n	n	n	n	n
O=C(CN1c2cccc3cccc(c23)S1(=O)=O)N1CCOCC1	n	2.8	n	+[fluoresces]	n	n
CC1(C)CC(=O)C2=C(C1)Oc1nc3ccccc3cc1C2C(C#N)C#N (centres undefined)	n	n	n	n	n	n
Cc1ccc(S(=O)(=O)NC2CCCC(C(=O)O)C2)cc1 (centres undefined)	n	n	n	n	n	n
CSc1nnc(-c2ccc(O)cc2)n1C	n	n	n	n	n	n
Cc1nnc(SCc2ccc(Cl)cc2)n1CC1CCCO1 (centres undefined)	n	n	n	n	n	n
